The record followed here is ChEMBL document CHEMBL1961873, “Compounds: GSK PKIS; Assays: Nanosyn kinase panel” (2012).

Usually inhibition stands for the change of the read-out against control, counted positive when it falls.

The target of test [1] is Serine/threonine-protein kinase MRCK alpha (Homo sapiens) (UniProt Q5VT25). The following applies: at 0.1 µM.
Test [2] shares this target. The following applies: at 1 µM.
The target in test [3] is Serine/threonine-protein kinase MRCK beta (Homo sapiens) (UniProt Q9Y5S2). The following applies: at 0.1 µM.
The target is the same in test [4]. The following applies: at 1 µM.
For test [5], the target named is Ribosomal protein S6 kinase alpha-5 (Homo sapiens) (UniProt O75582). Conditions: at 0.1 µM.
Test [6] shares this target. Conditions: at 1 µM.
Test [7] concerns the target Ribosomal protein S6 kinase alpha-4 (Homo sapiens) (UniProt O75676). Conditions: at 0.1 µM.
The target is the same in test [8]. The following applies: at 1 µM.
Test [9] deals with Ribosomal protein S6 kinase beta-1 (Homo sapiens) (UniProt P23443). Conditions: at 0.1 µM.
Chain of Ribosomal protein S6 kinase beta-1 (Homo sapiens) (P23443 whole entry, looked up): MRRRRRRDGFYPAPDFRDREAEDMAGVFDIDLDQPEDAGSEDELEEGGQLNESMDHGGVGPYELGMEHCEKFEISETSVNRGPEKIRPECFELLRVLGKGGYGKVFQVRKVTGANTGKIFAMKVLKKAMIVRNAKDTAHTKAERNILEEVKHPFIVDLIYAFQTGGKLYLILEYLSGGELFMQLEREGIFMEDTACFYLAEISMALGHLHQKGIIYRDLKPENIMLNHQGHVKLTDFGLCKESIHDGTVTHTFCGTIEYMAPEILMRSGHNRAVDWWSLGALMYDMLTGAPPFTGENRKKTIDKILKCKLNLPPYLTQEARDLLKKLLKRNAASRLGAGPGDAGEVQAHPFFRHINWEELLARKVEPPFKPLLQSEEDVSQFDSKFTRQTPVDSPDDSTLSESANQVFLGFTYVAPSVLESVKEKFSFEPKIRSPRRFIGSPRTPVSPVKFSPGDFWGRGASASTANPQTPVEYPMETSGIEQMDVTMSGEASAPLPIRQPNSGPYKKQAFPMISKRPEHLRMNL
Test [10] has the same target. The following applies: at 1 µM.
Test [11] concerns the target T1, 3-phosphoinositide-dependent protein kinase 1 (Homo sapiens) (UniProt O15530).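 Further: values are mean inhibition of PDK1.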
T1 sequence (whole entry): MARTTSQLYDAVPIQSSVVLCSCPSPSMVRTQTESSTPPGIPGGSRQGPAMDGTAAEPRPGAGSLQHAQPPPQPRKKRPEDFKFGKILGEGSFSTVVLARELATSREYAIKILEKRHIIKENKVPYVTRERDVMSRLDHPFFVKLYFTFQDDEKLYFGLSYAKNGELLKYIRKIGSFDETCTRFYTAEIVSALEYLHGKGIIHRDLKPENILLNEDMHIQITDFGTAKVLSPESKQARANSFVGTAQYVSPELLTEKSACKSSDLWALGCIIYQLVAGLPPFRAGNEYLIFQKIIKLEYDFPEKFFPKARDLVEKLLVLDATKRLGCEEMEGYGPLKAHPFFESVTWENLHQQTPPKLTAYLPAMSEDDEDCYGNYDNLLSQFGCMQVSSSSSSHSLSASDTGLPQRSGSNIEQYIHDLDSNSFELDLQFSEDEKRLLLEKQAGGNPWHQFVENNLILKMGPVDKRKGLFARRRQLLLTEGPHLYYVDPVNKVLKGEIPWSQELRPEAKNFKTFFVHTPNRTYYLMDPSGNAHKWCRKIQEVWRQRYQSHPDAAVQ
Conditions: at 0.1 µM.

Test [12] deals with cAMP-dependent protein kinase catalytic subunit alpha (Homo sapiens) (UniProt P17612). The following applies: at 0.1 µM.
Test [13] has the same target. Conditions: at 1 µM.
Test [14] has as its target Protein kinase C alpha type (Homo sapiens) (UniProt P17252). The following applies: at 0.1 µM.
For test [15] the target is unchanged. Conditions: at 1 µM.
Test [16] addresses Protein kinase C beta type (Homo sapiens) (UniProt P05771). Conditions: at 0.1 µM.
Test [17] has the same target. The following applies: at 1 µM.
The target of test [18] is Protein kinase C eta type (Homo sapiens) (UniProt P24723). Conditions: at 0.1 µM.
Chain of Protein kinase C eta type (Homo sapiens) (P24723 whole entry): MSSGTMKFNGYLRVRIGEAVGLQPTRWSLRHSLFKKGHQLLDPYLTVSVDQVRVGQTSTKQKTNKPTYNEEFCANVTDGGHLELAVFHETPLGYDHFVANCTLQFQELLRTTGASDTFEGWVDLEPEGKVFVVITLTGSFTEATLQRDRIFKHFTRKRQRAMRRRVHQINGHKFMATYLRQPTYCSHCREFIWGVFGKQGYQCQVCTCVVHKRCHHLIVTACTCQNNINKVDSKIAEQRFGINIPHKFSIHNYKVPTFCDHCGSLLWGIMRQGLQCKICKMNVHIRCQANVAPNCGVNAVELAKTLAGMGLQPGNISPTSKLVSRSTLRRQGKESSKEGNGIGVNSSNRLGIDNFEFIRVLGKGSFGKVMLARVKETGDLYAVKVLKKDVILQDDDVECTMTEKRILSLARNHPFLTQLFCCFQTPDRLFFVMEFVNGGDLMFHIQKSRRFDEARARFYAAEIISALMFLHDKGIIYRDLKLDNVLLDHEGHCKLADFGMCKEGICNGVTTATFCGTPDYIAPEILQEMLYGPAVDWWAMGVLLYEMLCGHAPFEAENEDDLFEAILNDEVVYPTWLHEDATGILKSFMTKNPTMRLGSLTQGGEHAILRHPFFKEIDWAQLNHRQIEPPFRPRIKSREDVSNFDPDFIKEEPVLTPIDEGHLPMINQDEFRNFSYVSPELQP
Test [19] shares this target. The following applies: at 1 µM.
Test [20] deals with Protein kinase C gamma type (Homo sapiens) (UniProt P05129). Conditions: at 0.1 µM.

Chain of Serine/threonine-protein kinase MRCK alpha (Homo sapiens) (Q5VT25 whole entry): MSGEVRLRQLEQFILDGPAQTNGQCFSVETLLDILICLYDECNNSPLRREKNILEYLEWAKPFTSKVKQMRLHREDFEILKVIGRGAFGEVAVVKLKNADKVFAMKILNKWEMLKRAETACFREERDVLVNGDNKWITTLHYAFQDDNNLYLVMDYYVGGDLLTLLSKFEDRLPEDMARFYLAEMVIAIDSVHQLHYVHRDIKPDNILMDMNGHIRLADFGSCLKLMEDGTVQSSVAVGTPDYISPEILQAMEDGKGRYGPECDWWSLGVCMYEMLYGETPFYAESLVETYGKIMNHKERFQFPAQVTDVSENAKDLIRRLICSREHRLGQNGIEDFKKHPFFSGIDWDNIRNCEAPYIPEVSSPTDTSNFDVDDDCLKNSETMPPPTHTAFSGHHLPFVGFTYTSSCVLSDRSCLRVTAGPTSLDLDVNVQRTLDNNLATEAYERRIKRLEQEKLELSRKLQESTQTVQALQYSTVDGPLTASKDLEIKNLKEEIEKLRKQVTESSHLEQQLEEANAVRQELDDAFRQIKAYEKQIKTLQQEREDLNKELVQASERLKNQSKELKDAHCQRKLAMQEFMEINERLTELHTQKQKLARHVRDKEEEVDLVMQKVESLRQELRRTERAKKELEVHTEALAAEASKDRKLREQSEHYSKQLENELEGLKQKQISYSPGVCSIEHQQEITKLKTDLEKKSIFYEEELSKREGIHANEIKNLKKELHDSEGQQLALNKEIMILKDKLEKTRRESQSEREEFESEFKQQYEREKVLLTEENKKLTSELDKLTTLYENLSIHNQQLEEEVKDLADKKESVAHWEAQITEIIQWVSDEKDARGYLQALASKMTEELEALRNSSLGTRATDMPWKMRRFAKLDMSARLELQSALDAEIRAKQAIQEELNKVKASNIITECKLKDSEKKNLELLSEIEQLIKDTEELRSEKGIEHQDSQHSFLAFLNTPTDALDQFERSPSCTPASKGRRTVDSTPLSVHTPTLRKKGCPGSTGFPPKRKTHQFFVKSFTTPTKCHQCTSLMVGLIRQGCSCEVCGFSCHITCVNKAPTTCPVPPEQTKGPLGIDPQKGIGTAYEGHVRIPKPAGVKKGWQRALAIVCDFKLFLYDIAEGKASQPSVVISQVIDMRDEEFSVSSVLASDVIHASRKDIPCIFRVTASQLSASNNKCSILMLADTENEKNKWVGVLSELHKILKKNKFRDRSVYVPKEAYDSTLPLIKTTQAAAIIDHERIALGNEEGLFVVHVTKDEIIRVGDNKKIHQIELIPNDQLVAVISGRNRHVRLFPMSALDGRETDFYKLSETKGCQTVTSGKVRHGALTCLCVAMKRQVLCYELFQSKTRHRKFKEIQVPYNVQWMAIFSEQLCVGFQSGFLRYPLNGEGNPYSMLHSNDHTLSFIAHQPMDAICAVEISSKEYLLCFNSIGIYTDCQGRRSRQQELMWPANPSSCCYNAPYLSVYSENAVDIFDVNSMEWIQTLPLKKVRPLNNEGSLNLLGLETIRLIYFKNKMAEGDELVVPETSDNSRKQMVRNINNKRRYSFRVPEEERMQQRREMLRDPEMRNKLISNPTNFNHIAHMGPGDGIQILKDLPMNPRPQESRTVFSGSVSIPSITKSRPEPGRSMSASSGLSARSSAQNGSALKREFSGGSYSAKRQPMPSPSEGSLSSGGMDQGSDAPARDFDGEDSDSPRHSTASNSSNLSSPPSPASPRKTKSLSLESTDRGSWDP
Chain of Ribosomal protein S6 kinase alpha-4 (Homo sapiens) (O75676 whole entry, looked up): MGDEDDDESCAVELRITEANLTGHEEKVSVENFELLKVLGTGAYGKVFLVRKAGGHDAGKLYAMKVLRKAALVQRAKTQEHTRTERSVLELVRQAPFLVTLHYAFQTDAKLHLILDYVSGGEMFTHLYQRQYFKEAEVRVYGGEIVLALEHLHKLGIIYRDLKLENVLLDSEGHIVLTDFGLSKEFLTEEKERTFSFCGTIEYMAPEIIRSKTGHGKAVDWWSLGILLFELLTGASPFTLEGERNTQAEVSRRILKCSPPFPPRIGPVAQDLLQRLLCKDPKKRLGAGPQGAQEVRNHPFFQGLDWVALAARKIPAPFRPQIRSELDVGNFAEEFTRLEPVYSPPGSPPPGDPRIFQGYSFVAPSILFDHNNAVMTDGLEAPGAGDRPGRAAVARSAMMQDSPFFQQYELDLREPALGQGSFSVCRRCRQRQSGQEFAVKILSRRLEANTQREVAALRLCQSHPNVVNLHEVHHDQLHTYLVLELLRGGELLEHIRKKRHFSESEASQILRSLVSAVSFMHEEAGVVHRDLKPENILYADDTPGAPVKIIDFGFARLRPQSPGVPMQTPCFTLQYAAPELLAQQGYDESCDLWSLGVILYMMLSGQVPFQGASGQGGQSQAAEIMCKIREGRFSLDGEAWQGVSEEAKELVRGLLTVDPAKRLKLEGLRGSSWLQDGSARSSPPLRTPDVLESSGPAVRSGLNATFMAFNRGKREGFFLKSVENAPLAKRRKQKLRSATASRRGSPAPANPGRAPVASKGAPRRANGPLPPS

For the compound `CN1CCN(C(=O)c2ccc(NC(=O)Nc3ccc(N(C)c4ccnc(Nc5ccc(CS(C)(=O)=O)cc5)n4)cc3)cc2)CC1`, the inhibition in [1] is 5.17%; in [2] it was 7.71%; in test [3] it was -0.06%; in test [4], 3.61%; in test [5], 1.16%; in test [6], 3.3%. Moreover, the inhibition was found to be 2.61% in test [7]; 13.8% in [8]; 1.43% in test [9]; 5.8% in test [10]; 1.6% in test [11]; 1.2% in test [12]. The inhibition is 4.5% in test [13]; -0.39% in test [14]; 0.75% in test [15]; 0.01% in test [16]; 2.15% in test [17]; 3.18% in test [18]. Also, the inhibition in [19] came out at 2.34%; in [20] it was 2.19%.

For `Nc1ccc(C#Cc2cncnc2Nc2ccc(OCc3cccc(F)c3)c(Cl)c2)cc1`, the inhibition was -1.73% in test [1]; 0.19% in [2]; 1.04% in test [3]; 1.18% in [4]; 1.3% in test [5]; -0.19% in test [6]. In addition, the inhibition in [7] was 1.93%; in [8], 3.14%; in test [9] it was 0.9%; in test [10], 0.85%; in test [11], -0.28%; in test [12], 3.59%. In addition, the inhibition stood at 2.77% in [13]; 0.42% in [14]; 1.03% in test [15]; 1.2% in test [16]; 2.03% in test [17]; 4.79% in [18]. The figures for the inhibition in test [19] and in test [20] were 2.72% and -0.9%, respectively.

Turning to `c1ccc(Cc2nc3ccc(Nc4ncnc5ccccc45)cc3[nH]2)cc1`, the inhibition in test [1] was -0.57%; in test [2], -0.25%; in [3], -0.96%; in [4], -0.17%; in test [5], 2.76%; in test [6], 4.26%. For the same compound, the inhibition turned out to be 0.49% in test [7]; 2.83% in [8]; 0.76% in [9]; 2.79% in [10]; 0.78% in test [11]; 1.15% in test [12]. Further, the inhibition in [13] came out at 2.76%; in test [14] it was 1.22%; in test [15] it was 4.52%; in test [16], 1.26%; in [17] it was 1.59%; in test [18], 2.55%. Further, the inhibition in test [19] was 2.75%; in test [20], 1.69%.

Take `O=S(=O)(CCOCc1ccc(-c2ccc3ncnc(Nc4ccc(OCc5cccc(F)c5)c(Cl)c4)c3c2)o1)c1ccccc1`: the inhibition in test [1] is 0.06%; in [2] it was -0.21%; in test [3] it was 0.42%; in [4] it was 1.18%; in [5] it was 0.65%; in test [6] it was 0.85%. Also, the inhibition is -0.78% in [7]; 0.33% in test [8]; -1.35% in test [9]; -0.16% in test [10]; -0.28% in test [11]; 0.54% in test [12]. The inhibition is -0.2% in [13]; 0.23% in test [14]; 0.58% in [15]; -0.21% in test [16]; -0.92% in test [17]; 1.32% in test [18]. The inhibition in test [19] is 1.22%; in test [20], 0.84%.

For `CCCN1CCCC(c2ccc(Nc3nc(Nc4cc(F)ccc4C(N)=O)c4cc[nH]c4n3)c(OC)c2)C1` (stereo not given), the inhibition in [1] was determined as 1.76%; in [2] it was 17.9%; in [3], 1.55%; in test [4] it was 13%; in test [5], 4.88%; in test [6], 5.31%. Besides, the inhibition stood at 1.64% in test [7]; 7.01% in test [8]; 1.93% in [9]; 4.24% in test [10]; 2.08% in test [11]; 2.2% in test [12]. Further, the inhibition was 2.23% in test [13]; 2.24% in test [14]; 15.9% in test [15]; -0.31% in test [16]; 3.2% in test [17]; 1.86% in test [18]. For the same compound, the inhibition is 1.44% in test [19] and 5.05% in test [20].

On to `OCc1ccc(-c2nc(-c3ccccn3)c(-c3ccc4c(c3)OCO4)[nH]2)cc1`, for which the inhibition in test [1] is 0.27%; in test [2] it was -0.19%; in test [3] it was 0.91%; in test [4], 1.33%; in [5], 4.12%; in test [6], 3.7%. Besides, the inhibition in test [7] is 1.01%; in test [8], 3.89%; in test [9], 2.09%; in test [10] it was 3.2%; in test [11], 3.18%; in [12], 1.99%. In addition, the inhibition in test [13] was 1.95%; in test [14] it was 1.27%; in [15], 2.06%; in test [16], 0.21%; in test [17] it was 0.2%; in test [18] it was 3.79%. In addition, the inhibition in test [19] came out at 1.71%; in [20], 1.49%.

Turning to `COC(=O)Nc1nc2cc(Oc3ccc(NC(=O)Nc4cccc(Br)c4)cc3)ccc2[nH]1`, the inhibition in test [1] was 0.43%; in test [2], 0.85%; in test [3], 1.24%; in [4] it was -0.22%; in test [5], 2.67%; in test [6] it was 1.7%. Besides, the inhibition turned out to be 2.29% in test [7]; 2.39% in [8]; 2% in test [9]; 3.21% in [10]; 3.36% in [11]; 1.25% in [12]. Also, the inhibition was 1.19% in [13]; 1.04% in test [14]; 1.61% in test [15]; -0.97% in test [16]; 2.4% in test [17]; -0.37% in [18]. The inhibition in test [19] is 4.28%; in test [20], -0.79%.
